Experimental data taken from PubChem BioAssay (NCI).
This is part of a sample that, as a whole, favours compounds with a hit. Of some 79,000 tested, about 15% had one in any assay. A number with no mark means an inactive call. The source made the active and inactive calls. No stated cut-off is given here; in the data, active means growth inhibition above about 70%; inactive means the rest.

Tests used:
[1] = NCI Yeast Anticancer Drug Screen. Data for the rad50 strain (AID 155);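 further: 0% = growth of vehicle-only cultures of the same strain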; conditions: S. cerevisiae rad50 strain growth inhibition; at 50.0 µM; stronger effect = higher value
Summary of the method: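 DNA repair mutant yeast, compound exposure, growth read-out; inhibition is taken relative to vehicle.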

[2] = NCI Yeast Anticancer Drug Screen. Data for the mec2-1 strain (AID 157); conditions: S. cerevisiae mec2-1 strain, at 50.0 µM, stronger effect = higher value
Summary of the method: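 Yeast mec2-1 mutant treated with compound. Readout: growth inhibition vs vehicle controls.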

[3] = NCI Yeast Anticancer Drug Screen. Data for the sgs1 mgt1 strain (AID 161);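 further: 0% = growth of cultures given vehicle only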; conditions: S. cerevisiae sgs1 mgt1 strain, at 50.0 µM, stronger effect = higher value
Summary of the method: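 Inhibition of yeast growth, normalised to vehicle-treated controls, is reported for a strain bearing genetic alterations in DNA damage repair.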

[4] = NCI Yeast Anticancer Drug Screen. Data for the cln2 rad14 strain (AID 165);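 further: 0% = growth equal to vehicle treated cultures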; conditions: S. cerevisiae cln2 rad14 strain, at 50.0 µM, stronger effect = higher value
Summary of the method: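 cln2 rad14 yeast strain; compound exposure; growth inhibition read vs vehicle controls.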

[5] = NCI Yeast Anticancer Drug Screen. Data for the bub3 strain (AID 167); conditions: S. cerevisiae bub3 mutant strain, at 50.0 µM, stronger effect = higher value
Summary of the method: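 In this screen, a yeast mutant lacking normal mitotic checkpoint function is challenged with compound. Relative growth versus vehicle gives the inhibition value.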

[6] = NCI Yeast Anticancer Drug Screen. Data for the mlh1 rad18 strain (AID 175); conditions: S. cerevisiae mlh1 rad18 strain growth inhibition; at 50.0 µM; stronger effect = higher value
Summary of the method: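 Yeast w/ defined DNA-repair lesions; compound exposure; growth vs vehicle controls → % inhibition.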

Structure (SMILES)	growth inhibition [1]	growth inhibition [2]	growth inhibition [3]	growth inhibition [4]	growth inhibition [5]	growth inhibition [6]
Nc1ccc(N(S(=O)(=O)c2ccccc2)S(=O)(=O)c2ccccc2)c(Cl)c1	77.3% (active)	45.8%	82% (active)	39.5%	69%	78.7% (active)
CC(=O)Nc1ccc(S(=O)(=O)NC(=O)NC(C)C)cc1	-4.2%	-26.4%	-2.4%	20%	3%	14.3%
O=C(NC(=O)c1c(F)cccc1F)Nc1nc2c(Cl)cccc2s1	21.4%	14.7%	10.1%	-4.9%	-6.55%	17.6%
Fc1ccc(C2SCc3nc4ccccc4n32)cc1F (stereo not given)	-49.9%	-1.3%	24.3%	1.25%	-13.8%	18.6%
CCOC(=O)c1sc(N)nc1O	-5.5%	-0.3%	-3.75%	5.85%	6.25%	-8.8%
C=CCNC(=O)C[n+]1cccc(C(=O)Nc2ccccc2)c1	1.65%	-18.2%	5.4%	23.2%	5.95%	-0.95%
CC(=O)c1cccc(C)n1	29.8%	-6.05%	22.1%	18.2%	10.9%	36.7%
CCCCc1c(O)c(N=NC(N)=S)c2ccccc2c1O	14.9%	8.45%	36.8%	-22.1%	32.6%	43.5%
Cc1ccc(NC(=O)/C(Cc2nc3ccc([N+](=O)[O-])cc3[nH]c2=O)=N\NC(=O)C[n+]2ccccc2)c(C)c1	-7.5%	-9.25%	-4.3%	14.9%	15.3%	-7.65%
Nc1ccc(N(S(=O)(=O)c2ccccc2)S(=O)(=O)c2ccccc2)nc1	27.4%	6.3%	11.1%	-4.45%	2.25%	17.7%
CCOC(=O)/C=C(\C)NC	-27.5%	-46.9%	-30.9%	-2.75%	-47%	5.95%
CS(=O)(=O)Cc1cc(-c2ccccc2)no1	15.1%	28.1%	8.7%	-3.4%	7.75%	9.85%
CC1=C(CCCO)/C(=N\O)CCC1	3.75%	-1.75%	-3%	-30.4%	17.5%	-28%
O=C(/C=C/c1cccs1)c1ccc([N+](=O)[O-])cc1	-59%	-58.7%	-27.6%	-6.3%	-23.1%	-21.6%
NS(=O)(=O)c1ccc(N=Nc2c[nH]c(=O)c(O)c2)cc1	3.45%	4.95%	-9.55%	-37.4%	-60.4%	2.3%
CCOC(=O)C(NC(=O)c1ccccc1)(N1CCOCC1)C(F)(F)F (stereo not given)	25.3%	-20.1%	8.05%	15.8%	-3.45%	-44.9%
Nc1ccc(N2CCN(c3ccc(N)cc3)CC2)cc1	12.2%	-9.95%	16%	10.2%	12.3%	15.8%
Clc1ccnnc1Cl	-17.7%	-30.8%	-43%	13.2%	-37.5%	-15.7%
Oc1ccccc1C1SC(c2ccccc2O)SC(c2ccccc2O)S1 (stereo not given)	96.9% (active)	96% (active)	95.7% (active)	93.1% (active)	97% (active)	95.8% (active)
BrCCOc1ccccc1	19.4%	8%	-28.6%	-29.5%	-8.3%	-25.5%

Structure (SMILES)	growth inhibition [1]	growth inhibition [2]	growth inhibition [3]	growth inhibition [4]	growth inhibition [5]	growth inhibition [6]
CC(C)c1ccc([N+](=O)[O-])cc1	31.5%	11.1%	11.2%	26.6%	5.95%	16.9%
O=C(O)c1cccc(Sc2ccccc2)c1	-0.05%	9.25%	8.25%	-0.85%	-18.9%	16.6%
COc1cc2c3c(c1)[nH]c(=S)n3C(=O)C(c1ccccc1)S2 (stereo not given)	-32.5%	5.8%	-3.5%	40.6%	10.1%	-27.8%
CC(C)CCCC(C)C1CCC2C3C(O)CC4CCCCC4(C)C3CCC12C (stereo not given)	96.7% (active)	97.8% (active)	98% (active)	95.2% (active)	95.7% (active)	97.9% (active)
Cc1cccc[n+]1CC(=O)c1ccc(Cl)cc1	-8.05%	3.25%	1.05%	-44.8%	-4%	3.65%
C=C(C)C1CC=C(C)[C@](O)(C2(O)C[C@H](C(=C)C)CC=C2C)C1 (stereo not given in full)	-0.55%	6.95%	26.1%	23.9%	6.6%	9.65%
O=Nc1c(O)c(S(=O)(=O)O)cc2cc(S(=O)(=O)O)ccc12	24.9%	-1.8%	51.1%	17.9%	37.6%	11.2%
COC1(OC)C(N(C)C)=C(Cl)C(=O)/C1=C/C=O	7.75%	-10.7%	-16.9%	-6.65%	13.8%	-16.4%
COc1ccc(C(=O)c2ccccc2C)cc1OC	1.65%	0.1%	-1.15%	28.1%	36.5%	0.15%
Cc1ccc(-c2c3c(n(C4OC(CO)C(O)C(O)C4O)c(=S)c2C#N)CC(C)(C)CC3=O)cc1 (stereo not given)	23.5%	13.7%	-4.45%	-8.95%	9.15%	11.8%
COCC1CCCCC1O (stereo not given)	-9.95%	7.15%	3.05%	26.8%	18.1%	-2.35%
C=CCNC(=O)CN(CC(=O)OC)C1CCCCC1N(CC(=O)OC)CC(=O)OC (stereo not given)	-8.3%	-6.6%	-1.8%	6.75%	2%	1.75%
CSC(C(O)C(O)C(O)C(O)CO)n1cnc2c(=S)nc[nH]c21 (stereo not given)	1.1%	5.7%	5.75%	19.6%	11.3%	9%
OCC(I)CO	15.8%	3.45%	16.9%	1.45%	1.7%	16.6%
CCC(=O)CC(C)=O.CCC(=O)CC(C)=O.[Cu]	-10.3%	19.4%	5.5%	-31%	-2.2%	14.2%
COc1ccc(C)c(CN(C)C)c1	7.85%	-7.7%	8.35%	5.25%	-1.2%	23.6%
CSc1nc(SC)c2c(C(N)=S)[nH]nc2n1	23.3%	20.9%	47%	19.7%	18.6%	23.6%
Cn1c(=O)c2c(nc(CCC(N)=O)n2C)n(C)c1=O	-1.35%	-20.9%	8.25%	-14.8%	11.8%	12.7%
COC(=O)C1=Cc2cc(OC)c(OC)cc2[C@H](c2ccc(OC)c(OC)c2)C1C(=O)OC (stereo not given in full)	-6.8%	-11.7%	-31.4%	0.95%	18.2%	1.45%
Cc1ccccc1NC(=O)CC(=O)NNC(Sc1ccccc1)c1cc(N=Nc2ccc(Br)cc2)ccc1O (stereo not given)	19.3%	14.1%	27.1%	-3.95%	17.9%	18.9%
